The sequences below were run against FLG (assay: pooled miR-30 sensor sort-seq; sequence = guide strand). Conditions: shRNA.
Further: reference of the scale not given here.

| Sequence | sensor-assay potency score (higher = more potent) |
| --- | --- |
| TTGTCTGCTTGCACTTCTGGAT | -0.517 |
| TAATCTGCACTACCATAGCTGC | -1.29 |
| TTTCTCTGCTTGCACTTCTGGA | -0.359 |

What follows are sequences tested against FLNC in the same assay as above. Conditions: shRNA.

| Sequence | sensor-assay potency score (higher = more potent) |
| --- | --- |
| TGAGCCATCACCATTGTCCTGG | 0.0505 |
| TAGAGCTTCAGGTCTCCCTTGC | 0.291 |
| TAGGTGACTTTGCATGTCCCGT | -0.929 |
| TTGGTGACAATAGTGAAGGTGG | 0.0613 |
| TAGGCTGACACCAAGCCTGGGT | -0.0141 |
| TTGTCAGCAAACTTGATGTTGA | -0.54 |
| TTGAGGTCACAGGTGCTGCCGA | -0.595 |
| TAGGACACAGTGTACGTGCCAT | -0.557 |
| TGAACTCTGATGACACACCGGT | 0.0555 |
| TTGAACTTGATGGAGACCTCAT | -0.144 |
| TTGACGGTGAAGGTGTCGTTGT | -0.371 |
| TTACAGGTGATCTCTGCCTTGG | -0.839 |
| TTGAGGTGCTCATTGCACCAGC | -0.419 |
| TACTGCACTCGGTAGGTGCCGT | -0.627 |
| TTTGATTTTGCTGAGGTCCAGC | 0.0406 |
| TTCAGTGACACGTCCGTGGAGG | -0.25 |
| TTGATGTCCACCTTGCTTGGGC | 0.144 |
| TTGATGGTGATGGTGTACCGGC | -1.25 |
| TAGGAGACAGCATAGGTGCGAT | -0.825 |
| TTGAGGTTGAGGTCACAGGTGC | -0.307 |
| TTGACTGCAGTCCACTGTGAAG | -1.44 |
| TAGCTGACAGCACATGAGCCAT | -1.71 |
| TTGTCTGTCACATAGGTGTCTG | -0.552 |
| TTGTCGGTGATGTTGGGCCGTG | -1.35 |

The sequences below were run against FMNL2 in the same assay as above. Conditions: shRNA.

| Sequence | sensor-assay potency score (higher = more potent) |
| --- | --- |
| TTATCTTTAACTTGTCGTCTTC | 0.239 |
| TTCTTCTTTTTCTTTGACCATT | -1.21 |
| TTCCATGAGAGCTTGTTCCTGC | 0.908 |
| TAATTCTGCAATTAACTCTTGC | -0.103 |
| TTCTGCAATTAACTCTTGCTGC | -0.158 |
| TTTCTCTAGCTCATGAATCTTT | -0.357 |
| TAGCTTTACATATTTCATCAGC | -0.662 |
| TTGAGTATTTGCATCTTTGTAG | 0.305 |
| TTATATGCTTTCACAAACCGGA | -0.533 |
| TTATAGAGACAGATGCTGCTAT | 0.344 |
| TAGACTGTCTTTGAATTGCTTC | 0.088 |
| TACAATATTAATAAACTGCATA | -0.855 |
